# Compound activity (PubChem)
# This is a sample that favours compounds with a hit; in the whole collection about 2% have one here.
# GRP78 ERSR act = qHTS for Inducers of the Endoplasmic Reticulum Stress Response (ERSR) in Human Glioma: qHTS | U87-MG GRP78 promoter luciferase reporter, 16 h | Potency, µM, without a hit: at the highest dose activation, usual class: activators | 0.02% of 420,000 active | AID 602332, 2012; also: series mostly up to about 76 µM; % of control where 0% means no effect; nearly all actives have a fitted effect of over 35% in size
#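 Stably transfected U87-MG glioma cells carrying a GRP78-based luciferase sensor; 16 h compound incubation. Luminescence end-point read 10 min after Bright-Glo addition at room temperature.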
# aSyn rescue = qHTS of alpha-syn Inhibitors. Yeast expressing alpha-synuclein, growth rescue, BacTiter-Glo, 24 h. Potency, µM (series often up to 46.1 µM), for the others: top-dose growth rescue (activation), usual class: activators. 0.14% of 370,000 active. AID 652106, 2013; also: % of control where 0% means no effect; nearly all actives have a fitted effect of over 65% in size
#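 Galactose-induced alpha-syn yeast (OD600=0.02, raffinose-pregrown) + pinned cpd, 24 hr, 30 deg C; growth by BacTiter-Glo luminescence. Growth restoration scores as activation.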
# TDP43 rescue = qHTS of TDP-43 Inhibitors. TDP-43 expressing yeast growth rescue, BacTiter-Glo, 24 h. Potency, µM (highest dose often 46.1 µM), inactives show top-dose growth rescue (activation), most hits filed as activators. 1.8% of 410,000 active. AID 652104, 2013; also: % of control where 0% means no effect; nearly all actives have a fitted effect of over 50% in size
#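 Growth rescue of TDP-43-toxic yeast measured as ATP luminescence (BacTiter-Glo). Cells grown to mid-log in raffinose, induced in galactose at OD600=0.02, exposed to compound 24 hr at 30 deg C.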
# MBNL1-CUG inh = qHTS Assay for Inhibitors of MBNL1-poly(CUG) RNA binding; Potency, µM (top dose mostly 57.5 µM), for the others: at the top dose activity change, negative = inhibition, most hits filed as inhibitors; TR-FRET MBNL1-His/biotin-(CUG)12 binding, 665/545 ratio; 0.036% of 280,000 active; active = well fitted inhibition curve with a large enough effect in the signal ratio, with a control signal flat, not every such curve was filed as active; inconclusive = small, poorly fitted or top-dose-only effect, or effect the other way, or a change in a side signal; inactive = no such curve, though single readings can be large or run the other way; the % refers to the signal ratio; also: % is scaled to controls: 0 for no effect and ±100 for the full control effect
# Target sequence (Q9NR56 whole entry, looked up): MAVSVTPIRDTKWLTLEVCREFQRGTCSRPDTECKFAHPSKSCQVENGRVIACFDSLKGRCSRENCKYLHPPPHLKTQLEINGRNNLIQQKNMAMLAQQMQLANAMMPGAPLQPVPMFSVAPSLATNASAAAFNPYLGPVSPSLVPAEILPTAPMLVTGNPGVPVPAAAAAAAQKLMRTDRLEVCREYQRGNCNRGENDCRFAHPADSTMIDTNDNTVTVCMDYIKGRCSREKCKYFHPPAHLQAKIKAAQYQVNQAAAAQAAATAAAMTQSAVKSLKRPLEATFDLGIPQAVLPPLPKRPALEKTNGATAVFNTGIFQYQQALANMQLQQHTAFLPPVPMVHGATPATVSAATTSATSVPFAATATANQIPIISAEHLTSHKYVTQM
#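 Inhibition of protein-RNA binding appears as loss of TR-FRET between terbium anti-His antibody on MBNL1-His and streptavidin-XL665 on biotin-(CUG)12. Activity is normalized to buffer-only and uninhibited-complex controls.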
# FUS yeast rescue = qHTS for Suppressors of FUS Proteinopathy: Primary screen using FUS-linked yeast assay; S. cerevisiae FUS-expressing, growth rescue, OD600, 24 h; Potency, µM (titrated, usually from 76.6 µM), hits mostly activators; 0.24% of 390,000 active; AID 1347120, 2019;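 also: plate controls were DMSO vehicle for no effect and reference control for full effect; nearly all actives have a fitted effect of over 55% in size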
#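 Cultures pregrown in 2.5% raffinose medium are shifted to minimal medium containing 2% galactose to express toxic FUS. Compounds are tested at several concentrations. After 24hr at 30C, growth is quantified at 600 nm absorbance.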
# Abeta yeast res = qHTS for compounds that reverse cellular toxicity of Amyloid beta (A-beta) peptide in yeast: Primary Screen. yeast expressing A-beta42, growth rescue, OD600, 48 h; response scale: 0% DMSO, 100% iron-clioquinol control. Potency, µM (highest dose often 46.1 µM), most hits filed as activators. 0.063% of 410,000 active. AID 1347071, 2019; also: nearly all actives have a fitted effect of over 55% in size
#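 Yeast A-beta toxicity model in growth medium with pinned compounds, 48 h at 30 C; growth read as absorbance at 600 nm. Normalized to FeCl3/clioquinol equimolar mix (positive) and DMSO (negative).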
# Starred values were filed as active, the others as inactive; i = inactive; u = inconclusive; x = not tested or not shown; [ ] = another dose, or the depositor's remark. Unless noted, calls follow the shape of the dose curve; as a rule, active = well fitted curve in the direction sought with a large enough effect; inconclusive = small, poorly fitted or top-dose-only effect, or another doubt; inactive = no such curve, though single readings can be large; an effect the other way counts as inactive or inconclusive. Potency is read from the fitted curve at half-maximal effect.
SMILES,GRP78 ERSR act,aSyn rescue,TDP43 rescue,MBNL1-CUG inh,FUS yeast rescue,Abeta yeast res
Cn1ncc(C(=O)Nc2ccc(OC(F)(F)F)cc2)c1-n1cccc1,-2%,9%,13µM*,-5%,i,i
O=C(c1cccs1)N1CCc2c([nH]c3ccccc23)C1c1ccccn1 (configuration not stated),-1%,14%,u,-1%,i,i
COC(=O)[C@]12CCCCC=C1N(Cc1ccc(Cl)cc1Cl)C(=O)[C@H](CC(=O)N1CCOCC1)C2,x,29%,18µM*,x,u,i
O=C1CCCN1CCCNS(=O)(=O)c1cccs1,-2%,-1%,7%,x,i,i
CCc1cc(=O)oc2cc(OCC(=O)OC)c(Cl)cc12,-3%,1%,11µM*,-2%,i,i
Cc1ccc(C(=O)c2cn(Cc3cccc(C)c3)c3nc(C)ccc3c2=O)cc1,-3%,x,20µM*,x,i,i
O=c1c2cc3cccnc3nc2ncn1Cc1cccs1,x,x,x,x,i,x
COc1ccc(CN2CCC3(CC2)c2ccccc2[C@@H](NC(=O)c2ccsc2)[C@@H]3OC)cc1O,-1%,x,x,x,x,x
Cc1cccc(C)c1NC(=O)C1CCCN1S(=O)(=O)c1cccc2cccnc12 (configuration not stated),x,x,x,x,i,x
COc1ccc(OC)c(S(=O)(=O)n2c(CN3CCOCC3)nc3ccccc32)c1,x,x,x,x,i,x
CN(CCCOC(=O)CC1C=CCC1)C1CN(Cc2cn(Cc3ccccc3Cl)nn2)S(=O)(=O)C1 (configuration not stated),x,x,x,x,i,x
N#Cc1c(N)c(C#N)c(-c2ccc3c(c2)OCO3)c2c1CCCC2,-4%,0%,5%,1%,x,i
CN1C(=O)C2C3c4ccccc4C(c4ccccc43)[C@@H]2C1=O (some centres not stated),-1%,-2%,2%,2%,i,i
COc1cc(CN2CCCC(n3cc(C(=O)N4CCCCC4)nn3)C2)cc2c1OCO2 (configuration not stated),-4%,x,x,x,x,x
COc1ccccc1N1CCN(C(=O)c2oc3cc(C)cc(C)c3c2C)CC1,-3%,1%,22µM*,-8%,u,i
Cc1cc(/C=N/NC(N)=S)c(C)n1-c1ccc(Cl)c(Cl)c1,2%,11%,18µM*,x,i,u
COc1ccc(/C=C2/C(=O)OCc3cc(OC)c(OC)cc32)cc1,-6%,4%,20µM*,10%,i,i
COc1ccc(-c2ccc(C(=O)Nc3cccc(NS(C)(=O)=O)c3)c3occc23)c(C)c1,-2%,-7%,14µM*,x,u,i
COCc1c(C(=O)N2CCN(C3CCCC3)CC2)cnn1-c1ncc2c(n1)-c1ccccc1CCC2,-6%,x,x,x,x,x
COc1ccc(-c2[nH]c(-c3ccc4c(c3)OCO4)nc2-c2ccccc2)cc1,-8%,-18%,16µM*,-6%,u,i
COc1ccc(-c2csc(NC(=O)C3COc4ccccc4O3)n2)cc1OC (configuration not stated),-4%,-21%,35µM*,2%,i,i
COc1ccccc1C(=O)Nc1cccc(N2CCC(NCc3cnn(-c4ccccc4)n3)CC2)c1,-5%,x,x,x,x,x
CS(=O)(=O)N1c2ccccc2C[C@H]1Cc1cc2ccccc2o1,x,x,x,x,i,x
Cc1ccnc(NC(=O)C2CCN(S(=O)(=O)c3ccc4ccccc4c3)CC2)c1,0%,4%,8%,x,i,i
O=C1COc2ccccc2N1Cc1ccc(Cl)cc1,-1%,26%,20µM*,0%,i,i
SMILES,GRP78 ERSR act,aSyn rescue,TDP43 rescue,MBNL1-CUG inh,FUS yeast rescue,Abeta yeast res
COc1cc(C=O)ccc1OCCOCCOc1c(C)cc(Cl)cc1Cl,-4%,23%,22µM*,-2%,i,i[9.22 µM]
CC(C)CC(=O)Nc1ccc(N2CCN(C(=O)c3cccs3)CC2)cc1,-2%,0%,-22%,0%,i,i
O=C(NC(=S)Nc1ccccc1Br)C1CC1,7%,-10%,13µM*,x,i,i
NNc1ncnc2scc(-c3ccc(Cl)cc3)c12,0%,14%,16µM*,12%,i,i
c1ccc(-c2cccc(CNc3nc(-c4ccccn4)nnc3-c3ccccc3)c2)cc1,x,x,x,x,32µM*,x
COc1ccc(S[C@]2(C(=O)NCC(C)C)CC(=O)N[C@@H]2c2ccc(OC)cc2)cc1,x,x,x,x,i,x
Cc1nc(NCc2cnn(C)c2)sc1-c1ccn(-c2cccc(F)c2)n1,-3%,x,x,x,x,x
Cc1ccc(-n2c(C)cc(C(=O)CSc3nncs3)c2C)cc1,6%,-20%,22µM*,-5%,i,i
Cc1ccc(Cl)cc1NC(=O)Cn1c(=O)c(CNc2ccccc2)cc2cc3c(cc21)OCCO3,-1%,3%,-19%,x,28µM*,i
CCCCN(C)C(=O)c1ccc2c(c1)N(Cc1cccc(F)c1)C(=O)c1ccccc1S2,-1%,x,22µM*,x,u,i
O=C(CNc1cccc2ccccc12)N/N=C/c1ccc([N+](=O)[O-])o1,3%,19%,20µM*,u,i,i
C=CCN(C)CC#Cc1ccc(C)cc1,x,x,x,x,i,x
Cc1ccc(C)c(NC(=O)C(OC(=O)c2cnc(C)cn2)c2ccccc2)c1 (configuration not stated),-6%,4%,23%,x,i,i
Cc1ccc(C(=O)CCS(=O)(=O)c2ccc(Br)cc2)cc1,-18%,5%,-6%,-7%,i,i
COc1ccccc1NCc1nc2ccccc2n1C,x,x,x,x,i,x
CC(NC(=S)Nc1cccc(C(F)(F)F)c1)C(C)(C)C (configuration not stated),-2%,-34%,19%,2%,i,13µM*
O=C(c1sccc1Cl)N1CCC(n2nnc3ncccc32)CC1,x,x,x,x,i,x
CC(C)c1ccc(C2=CC(c3ccc(C(C)C)cc3)n3nnnc3N2)cc1 (configuration not stated),3%,x,-3%,x,i,i
